13 compounds from PubChem BioAssay (Tox21) can be followed below.

Assay [1] can be described thus: qHTS assay to identify small molecule HDAC inhibitors (AID 1259364). Also: nearly all actives have a fitted effect of over 45% in size. Also: potency is read from the fitted curve at half-maximal effect. Summed up:
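Luminescence from a cell-permeant luminogenic class I/II HDAC substrate reports endogenous deacetylase activity in intact HCT-116 cells treated with compounds for 2 h.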
(qHTS replaces the single test concentration by a dilution series.)

A short description of assay [2]: qHTS assay to identify small molecule HDAC inhibitors - cell viability counter screen (AID 1259365). Also: series mostly up to about 92 µM; nearly all actives have a fitted effect of over 50% in size. Summed up:
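HCT-116 (wild type), 1,500 cells/well, overnight 37C/5% CO2; compound in DMSO 2hr; CellTiter-Glo 30min RT; luminescence read.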

A short description of assay [3]: qHTS assay to identify small molecule agonists of the sonic hedgehog signaling (Shh) pathway - cell viability counter screen (AID 1259366). Also: nearly all actives have a fitted effect of over 50% in size. Summed up:
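CellTiter-Fluor fluorescence read-out, 1 hr at 37C, added after 23hr compound exposure. Cells: 3T3 Gli1-Luc, an NIH/3T3 clone with stably integrated Gli1-Luc reporter, plated 4hr before compound.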

Assay [4] can be described thus: qHTS assay to identify small molecule antagonists of the sonic hedgehog signaling (Shh) pathway - cell viability counter screen (AID 1259367). Also: nearly all actives have a fitted effect of over 55% in size. Summed up: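 NIH/3T3-derived Gli1-Luc reporter cells (2,000 per well) rested 4 hr at 37 C, then received DMSO compounds plus conditioned medium. After 23 hr of treatment, CellTiter-Fluor was added for 1 hr at 37C and fluorescence read.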

Assay [5] can be described thus: qHTS assay to identify small molecule agonists of the sonic hedgehog signaling (Shh) pathway (AID 1259368; calls by dose curve;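 also: NIH/3T3-derived 3T3Gli1-Luc cells carrying a stable Gli1-driven firefly luciferase reporter; series mostly up to about 92 µM; nearly all actives have a fitted effect of over 15% in size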). Summed up: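 3T3Gli1-Luc (NIH/3T3 clone, stable Gli1-Luc); 4 hr pre-incubation, then cpd in DMSO 24 hr, 37 C/5% CO2; luciferase reagent 30 min RT; luminescence.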
The nature of assay [6]: qHTS assay to identify small molecule antagonists of the sonic hedgehog signaling (Shh) pathway (AID 1259369; calls by dose curve; also: nearly all actives have a fitted effect of over 45% in size). Summed up:
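3T3Gli1-Luc, conditioned-medium-stimulated, 24hr cpd, 37C/5% CO2; Gli1-driven firefly Luc luminescence after 30min RT with luciferase reagent. Cells plated 4hr before cpd.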

A short description of assay [7]: qHTS assay to identify small molecule agonists of the androgen receptor (AR) signaling pathway in the presence of an antagonist - cell viability counter screen (AID 1259379).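 Also: MDA-kb2 human breast cancer cells carrying an MMTV luciferase reporter; series mostly up to about 92 µM; nearly all actives have a fitted effect of over 25% in size.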 Summed up: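 Cells: MDA-kb2 (MMTV-luc, AR and GR elements), 3,000/well, 5 hr settle. Added: nilutamide 3.0uM final, then compounds (15 conc.). Incubation: 16 hr, 37C, no CO2. Read-out: CellTiter-Fluor, 1 hr, fluorescence.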

The target in assay [8] is Androgen receptor (Homo sapiens) (UniProt P10275). Briefly: qHTS assay to identify small molecule agonists of the androgen receptor (AR) signaling pathway in the presence of an antagonist (AID 1259381; calls by dose curve; also: nearly all actives have a fitted effect of over 15% in size). Summed up: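 MDA-kb2 cells, 3,000/well, rested 5hr at 37C/0% CO2 → nilutamide 3.0uM final or buffer → compounds, 15 conc. → 16hr at 37C → ONE-Glo, 30min RT → luminescence.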
Chain of Androgen receptor (Homo sapiens) (P10275 whole entry, looked up): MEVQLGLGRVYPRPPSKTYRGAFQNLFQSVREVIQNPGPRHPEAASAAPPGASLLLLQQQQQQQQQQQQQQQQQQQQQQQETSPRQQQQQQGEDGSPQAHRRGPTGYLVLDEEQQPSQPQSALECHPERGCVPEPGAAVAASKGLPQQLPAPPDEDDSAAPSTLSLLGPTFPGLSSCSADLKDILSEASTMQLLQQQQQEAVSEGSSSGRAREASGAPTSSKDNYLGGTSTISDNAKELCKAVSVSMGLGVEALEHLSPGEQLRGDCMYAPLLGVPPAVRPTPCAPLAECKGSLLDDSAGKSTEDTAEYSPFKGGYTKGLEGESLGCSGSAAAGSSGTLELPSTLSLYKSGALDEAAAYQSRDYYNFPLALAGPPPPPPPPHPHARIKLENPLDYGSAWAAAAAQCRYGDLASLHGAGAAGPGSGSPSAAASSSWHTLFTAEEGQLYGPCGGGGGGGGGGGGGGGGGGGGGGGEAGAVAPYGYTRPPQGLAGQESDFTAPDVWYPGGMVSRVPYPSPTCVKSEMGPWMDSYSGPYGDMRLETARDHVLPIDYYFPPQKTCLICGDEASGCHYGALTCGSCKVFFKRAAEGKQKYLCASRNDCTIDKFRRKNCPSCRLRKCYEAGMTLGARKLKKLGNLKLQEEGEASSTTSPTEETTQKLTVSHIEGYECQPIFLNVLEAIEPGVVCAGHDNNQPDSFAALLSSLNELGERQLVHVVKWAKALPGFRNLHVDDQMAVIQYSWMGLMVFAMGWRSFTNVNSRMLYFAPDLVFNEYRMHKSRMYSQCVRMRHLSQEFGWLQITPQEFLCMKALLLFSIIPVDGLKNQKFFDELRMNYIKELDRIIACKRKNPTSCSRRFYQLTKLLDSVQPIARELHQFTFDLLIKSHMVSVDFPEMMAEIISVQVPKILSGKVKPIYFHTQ

A short description of assay [9]: qHTS assay to identify small molecule antagonists of the estrogen receptor beta (ER-beta) signaling pathway - cell viability counter screen (AID 1259382).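 Also: HEK293T cells carrying ER-beta-UAS-bla reporter stimulated with estradiol; series mostly up to about 92 µM; nearly all actives have a fitted effect of over 55% in size.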 Summed up:
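Cells: ER-beta-UAS-bla HEK293T, 2,000/well, 2% CS-FBS, 6 hr settle. Cpd + E2 (1nM final), 16 hr, 37C/5% CO2. Bla FRET substrate 2 hr RT, then CellTiter-Glo 30 min RT, luminescence.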

In assay [10] the target is Estrogen receptor (Homo sapiens) (UniProt P03372). Briefly: qHTS assay to identify small molecule agonists of the estrogen receptor alpha (ER-alpha) signaling pathway in the presence of an antagonist (AID 1259383; calls by dose curve; also: nearly all actives have a fitted effect of over 15% in size; also: potency is read from the fitted curve at half-maximal effect; as to activation: top concentration of the series differs between compounds). Summed up:
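VM7Luc4E2, endog. ER-alpha + 4×ERE-luc; charcoal-stripped FBS, phenol red-free, 5 d; 24hr plating; +10.0nM ICI-182,780 (final); cpds 15 conc, 22hr, 37C/5% CO2; ONE-Glo luminescence.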

The nature of assay [11]: qHTS assay to identify small molecule agonists or antagonists of the thyroid stimulating hormone receptor (TSHR) signaling pathway - wild type cell line counter screen (AID 1259384; calls by dose curve). Summed up: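 Wild-type HEK293 cells were plated 18 h at 37 C/5% CO2, pin-dosed with compound plus Ro20-1724 medium, held 30 min at room temperature, then given cAMP-d2 and anti-cAMP-cryptate; fluorescence was read after 1 h. Fifteen concentrations, triplicate.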

A short description of assay [12]: qHTS assay to identify small molecule agonists of the estrogen receptor alpha (ER-alpha) signaling pathway in the presence of an antagonist - cell viability counter screen (AID 1259386).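 Also: series mostly up to about 92 µM; cells exposed to compounds for 22 h at 37 °C before the viability read; nearly all actives have a fitted effect of over 30% in size.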 Summed up: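 VM7Luc4E2, stripped-serum pre-culture 5 d; 24hr plating; +ICI-182,780 10.0nM final; cpds 15 conc, 22hr, 37C/5% CO2; CellTiter-Fluor added at 21hr, fluorescence 1hr later.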

Assay [13] addresses Progesterone receptor (Homo sapiens) (UniProt P06401). Briefly: qHTS assay to identify small molecule agonists of the progesterone receptor (PR) signaling pathway (AID 1346784; calls by dose curve; also: nearly all actives have a fitted effect of over 30% in size). Summed up: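 HEK 293T PR-UAS-bla reporter cells, 2% charcoal-stripped FBS; 6 hr settle at 37C/5% CO2, compound (DMSO) 16 hr, LiveBLAzer B/G FRET substrate 2 hr RT, fluorescence intensity read.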
Assay [14] has the same target. Briefly: qHTS assay to identify small molecule antagonists of the progesterone receptor (PR) signaling pathway (AID 1346795; active = well fitted inhibition curve with a large enough effect in the signal ratio in the repeat runs, not every such curve was filed as active; the % refers to the signal ratio; also: potency is read from the fitted curve at half-maximal effect). Summed up:
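Beta-lactamase reporter, HEK293T PR-UAS-bla line; 2% charcoal-stripped FBS; 6 hr pre-incubation, 37C/5% CO2. Compound + R5020 1 nM final, 16 hr. LiveBLAzer B/G FRET substrate, 2 hr RT; fluorescence intensity read.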

The nature of assay [15]: qHTS assay to identify small molecule agonists of the progesterone receptor (PR) signaling pathway - cell viability counter screen (AID 1346799; calls by dose curve; also: nearly all actives have a fitted effect of over 45% in size). Summed up:
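HEK293T PR-UAS-bla, 3,000 cells/well, 2% charcoal-stripped FBS; 6 h settle, compound 16 h at 37C/5% CO2; LiveBLAzer 2 h RT, then CellTiter-Glo 30 min RT, luminescence read.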

Assay [16] is described as follows: qHTS assay to identify small molecule agonists of the estrogen receptor beta (ER-beta) signaling pathway - cell viability counter screen (AID 1259380). Also: nearly all actives have a fitted effect of over 30% in size. Summed up:
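HEK293T ER-beta-UAS-bla; 2% CS-FBS; 6 hr pre-plate, 16 hr cpd at 37C/5% CO2; LiveBLAzer read first, then CellTiter-Glo 30 min RT, luminescence.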

Assay [17] in a line: qHTS assay to identify small molecule antagonists of the progesterone receptor (PR) signaling pathway - cell viability counter screen (AID 1346798). Also: series mostly up to about 92 µM; nearly all actives have a fitted effect of over 50% in size. Summed up: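 Luminescence readout (CellTiter-Glo, 30 min, RT) of viability in PR-UAS-bla HEK293T cells exposed to compound and R5020 agonist for 16 hr at 37C, 5% CO2; run in the same wells as the beta-lactamase reporter read.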

Assay [18] deals with Thyrotropin receptor (Homo sapiens) (UniProt P16473). Briefly: qHTS assay to identify small molecule antagonists of the thyroid stimulating hormone receptor (TSHR) signaling pathway (AID 1259385; calls by dose curve; also: nearly all actives have a fitted effect of over 20% in size). Summed up:
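TSHR-HEK293 cells were plated and held 18 h at 37C/5% CO2, then given compound plus Ro20-1724 and stimulated with TSH at 1.5 ng/mL final. After 30 min at room temperature, cAMP was detected with cAMP-d2/anti-cAMP-cryptate (1 h) by fluorescence.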

Assay [19] has as its target Estrogen receptor beta (Homo sapiens) (UniProt Q92731). Briefly: qHTS assay to identify small molecule agonists of the estrogen receptor beta (ER-beta) signaling pathway (AID 1259377; active = well fitted activation curve with a large enough effect in the signal ratio in the repeat runs, not every such curve was filed as active; the % refers to the signal ratio; also: potency is read from the fitted curve at half-maximal effect). Summed up:
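Beta-lactamase reporter readout: fluorescence of LiveBLAzer B/G FRET substrate after 2 h at room temperature, following 16 h compound treatment of ER-beta-UAS-bla HEK293T cells at 37C in 2% charcoal-stripped FBS medium.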

SMILES strings stand for the structures. Unmarked numbers belong to inactive results. Results filed as inconclusive are left out. Active and inactive are the calls of the source. Unless noted, calls follow the shape of the dose curve; as a rule, active = well fitted curve in the direction sought with a large enough effect in the repeat runs; inconclusive = weak or mixed curves; inactive = no such curve, though single readings can be large; an effect the other way counts as inactive or inconclusive.

Chain of Estrogen receptor (Homo sapiens) (P03372 whole entry, looked up): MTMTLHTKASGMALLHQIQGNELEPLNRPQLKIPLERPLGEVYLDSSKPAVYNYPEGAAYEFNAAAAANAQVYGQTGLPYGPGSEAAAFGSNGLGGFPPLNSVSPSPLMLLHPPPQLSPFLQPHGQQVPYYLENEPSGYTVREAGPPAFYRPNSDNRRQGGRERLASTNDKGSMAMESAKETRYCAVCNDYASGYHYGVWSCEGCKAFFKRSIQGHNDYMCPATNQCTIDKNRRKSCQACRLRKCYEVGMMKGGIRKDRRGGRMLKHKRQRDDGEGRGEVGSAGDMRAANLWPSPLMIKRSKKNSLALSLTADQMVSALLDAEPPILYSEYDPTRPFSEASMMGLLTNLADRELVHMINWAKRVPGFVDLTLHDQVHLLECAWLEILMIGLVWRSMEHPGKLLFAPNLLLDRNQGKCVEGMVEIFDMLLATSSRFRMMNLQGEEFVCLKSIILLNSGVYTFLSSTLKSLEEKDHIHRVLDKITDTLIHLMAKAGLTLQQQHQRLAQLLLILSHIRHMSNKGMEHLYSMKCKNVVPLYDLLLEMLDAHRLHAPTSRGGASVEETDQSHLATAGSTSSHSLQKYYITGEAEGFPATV
Chain of Thyrotropin receptor (Homo sapiens) (P16473 whole entry, looked up): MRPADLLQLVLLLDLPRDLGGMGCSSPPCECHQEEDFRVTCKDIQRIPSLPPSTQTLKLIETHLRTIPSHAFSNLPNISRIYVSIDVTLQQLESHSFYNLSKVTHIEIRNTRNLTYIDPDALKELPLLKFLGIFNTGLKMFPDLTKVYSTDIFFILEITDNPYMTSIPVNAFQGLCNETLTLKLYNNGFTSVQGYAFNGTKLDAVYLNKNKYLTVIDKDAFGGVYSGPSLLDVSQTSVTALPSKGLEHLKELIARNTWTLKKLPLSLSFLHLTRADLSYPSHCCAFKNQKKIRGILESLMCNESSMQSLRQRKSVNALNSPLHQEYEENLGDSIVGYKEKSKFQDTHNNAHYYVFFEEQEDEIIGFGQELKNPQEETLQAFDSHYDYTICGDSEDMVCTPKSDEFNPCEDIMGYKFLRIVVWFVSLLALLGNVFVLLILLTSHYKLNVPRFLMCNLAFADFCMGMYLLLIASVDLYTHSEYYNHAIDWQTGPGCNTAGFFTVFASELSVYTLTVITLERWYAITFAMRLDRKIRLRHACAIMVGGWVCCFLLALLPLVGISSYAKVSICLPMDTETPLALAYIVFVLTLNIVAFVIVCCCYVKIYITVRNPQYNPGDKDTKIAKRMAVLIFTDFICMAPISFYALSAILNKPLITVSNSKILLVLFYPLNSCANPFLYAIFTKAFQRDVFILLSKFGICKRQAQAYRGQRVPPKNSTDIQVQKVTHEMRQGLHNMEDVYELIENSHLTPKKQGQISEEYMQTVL
Chain of Progesterone receptor (Homo sapiens) (P06401 whole entry, looked up): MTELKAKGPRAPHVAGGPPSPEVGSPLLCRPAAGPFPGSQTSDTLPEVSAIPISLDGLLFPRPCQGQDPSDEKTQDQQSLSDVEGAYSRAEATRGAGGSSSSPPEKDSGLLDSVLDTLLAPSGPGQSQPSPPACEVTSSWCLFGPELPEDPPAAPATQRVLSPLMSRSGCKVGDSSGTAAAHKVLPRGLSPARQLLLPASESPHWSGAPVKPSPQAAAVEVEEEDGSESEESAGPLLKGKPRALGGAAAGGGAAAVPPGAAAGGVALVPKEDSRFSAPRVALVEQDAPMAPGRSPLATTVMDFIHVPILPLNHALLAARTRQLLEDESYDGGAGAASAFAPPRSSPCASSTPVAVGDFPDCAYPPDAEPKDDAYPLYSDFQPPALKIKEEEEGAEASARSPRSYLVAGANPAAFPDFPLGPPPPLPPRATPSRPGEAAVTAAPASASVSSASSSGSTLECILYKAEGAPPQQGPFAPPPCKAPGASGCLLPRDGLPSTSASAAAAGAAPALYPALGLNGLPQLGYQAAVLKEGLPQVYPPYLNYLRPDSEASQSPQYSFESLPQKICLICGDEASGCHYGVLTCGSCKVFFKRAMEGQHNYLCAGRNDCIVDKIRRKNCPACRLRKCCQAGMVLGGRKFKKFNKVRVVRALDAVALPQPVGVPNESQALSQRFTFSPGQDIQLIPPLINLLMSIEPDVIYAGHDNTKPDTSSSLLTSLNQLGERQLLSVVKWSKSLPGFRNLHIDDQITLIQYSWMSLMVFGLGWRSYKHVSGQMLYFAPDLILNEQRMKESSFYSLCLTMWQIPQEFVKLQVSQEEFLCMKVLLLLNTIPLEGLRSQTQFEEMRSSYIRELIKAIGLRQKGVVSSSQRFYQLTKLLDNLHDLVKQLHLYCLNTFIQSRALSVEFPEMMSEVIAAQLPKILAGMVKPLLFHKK
Chain of Estrogen receptor beta (Homo sapiens) (Q92731 whole entry, looked up): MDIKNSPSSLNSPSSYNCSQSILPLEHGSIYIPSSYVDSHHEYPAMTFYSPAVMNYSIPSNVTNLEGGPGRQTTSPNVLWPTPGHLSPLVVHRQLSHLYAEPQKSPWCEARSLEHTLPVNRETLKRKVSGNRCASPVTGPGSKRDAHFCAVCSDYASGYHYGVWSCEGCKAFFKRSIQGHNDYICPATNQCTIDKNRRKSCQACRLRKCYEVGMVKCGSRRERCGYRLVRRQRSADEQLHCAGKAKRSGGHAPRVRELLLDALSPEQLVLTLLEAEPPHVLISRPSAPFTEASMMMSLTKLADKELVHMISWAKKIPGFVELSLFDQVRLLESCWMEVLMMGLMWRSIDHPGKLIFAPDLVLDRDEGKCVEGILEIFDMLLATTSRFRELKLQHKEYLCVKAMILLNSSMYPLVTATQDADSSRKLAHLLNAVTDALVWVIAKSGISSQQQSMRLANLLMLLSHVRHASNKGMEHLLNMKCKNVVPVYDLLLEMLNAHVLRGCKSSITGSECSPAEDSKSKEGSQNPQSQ

On to `COc1ccc2c(c1)c1c3n2CCN(C)C3=NCC1`, for which the Potency entry in assay [1], in assay [6], in assay [10], in assay [13] and in assay [14] was “inactive” in each case. The outcome in assay [2], in [3], in assay [4], in [5], in [7] and in [8] was inactive. In addition, the compound was classed as inactive in [9], in assay [11], in assay [12] and in [15].
Consider `C=Cc1ccc(C(C)(C)C)cc1`, for which the Potency entry in assay [1], in assay [6], in assay [13] and in assay [14] was “inactive” each time. Moreover, the result in assay [2], in [3], in assay [4], in [5], in assay [7] and in assay [16] was inactive. Besides, the call in [9], in assay [11], in assay [12], in [17] and in [15] was inactive.
As for `CCCCC1CCC(O)CC1` (stereo not given), the Potency entry in assay [1], in [6], in [13] and in assay [14] was “inactive” each time. For the same compound, the call in assay [2], in assay [3], in assay [4], in assay [5], in [7] and in [8] was inactive. For the same compound, the compound was classed as inactive in assay [9], in [12] and in [15].
As for `CC1=NN(c2ccc(S(=O)(=O)O)cc2)C(=O)C1`, the Potency entry in assay [1], in [6], in assay [13] and in assay [14] was “inactive” each time. Further, the call in assay [2], in [3], in [4], in assay [5], in [7] and in [16] was inactive. Besides, the compound was classed as inactive in [9], in [11], in assay [18], in assay [12], in assay [17] and in [15].
Turning to `C/C=C(\C)C(=O)OCCc1ccccc1`, the Potency in [1] was 27300 nM (active). In addition, the call in assay [2], in assay [3], in assay [4], in assay [5], in assay [7] and in assay [16] was inactive. Also, the compound was classed as inactive in [9], in [12] and in [15]. Besides, the Potency result in assay [6], in assay [13] and in assay [14] was “inactive” each time.
`CCC(C)C(=O)OCCc1ccccc1` (stereo not given): the Potency result in [1], in assay [10], in assay [13] and in assay [14] was “inactive” throughout. Moreover, the compound was classed as inactive in assay [2], in assay [3], in assay [4], in assay [5], in assay [7] and in assay [9]. Besides, the result in assay [11], in [18], in assay [12], in [17] and in [15] was inactive.
As for `C[Si]1(C)O[Si](C)(C)O[Si](C)(C)O[Si](C)(C)O[Si](C)(C)O1`, the Potency entry in assay [1], in assay [6] and in assay [13] was “inactive” in each case. Moreover, the outcome in [2], in [3], in [4], in [5], in [7] and in [16] was inactive. Moreover, the result in assay [9], in [11], in assay [18], in [12] and in assay [15] was inactive.
With `CC1CCc2c(N3CCC(O)CC3)c(F)cc3c(=O)c(C(=O)O)cn1c23` (stereo not given), the Potency result in assay [1], in assay [6], in assay [10], in assay [13] and in [14] was “inactive” each time. Further, the compound was called inactive in assay [2], in assay [3], in assay [4], in assay [5], in assay [7] and in assay [9]. Also, the outcome in assay [18], in assay [12] and in assay [17] was inactive.
In the case of `CC(C)c1ccc(C=O)cc1`, the Potency entry in assay [1], in [6], in assay [10], in assay [13] and in assay [14] was “inactive” in each case. For the same compound, the compound was called inactive in assay [2], in assay [3], in assay [4], in assay [5], in assay [7] and in [9]. Further, the compound was called inactive in assay [11], in assay [18], in assay [12], in assay [17] and in assay [15].
Take `CC(O)CC(C)O` (stereo not given): the Potency result in assay [1], in assay [6], in assay [13] and in assay [14] was “inactive” throughout. Moreover, the result in assay [2], in assay [3], in assay [4], in assay [5], in [7] and in [16] was inactive. Moreover, the compound was classed as inactive in assay [9], in assay [12], in assay [17] and in assay [15].
On to `C=CC(=O)CCCCC`, for which the Potency entry in assay [1], in assay [6], in assay [13] and in [14] was “inactive” each time. Besides, the call in assay [2], in assay [3], in assay [4], in assay [5], in assay [7] and in [9] was inactive. For the same compound, the compound was called inactive in assay [18] and in assay [12].
As to `ONc1ccccc1`, the Potency in [1] was 27000 nM (active). For the same compound, the compound was called inactive in assay [2], in [3], in assay [4], in assay [5], in assay [7] and in assay [16]. Besides, the result in assay [9], in [11], in assay [18], in assay [12], in assay [17] and in assay [15] was inactive. In addition, the Potency entry in assay [6], in [13] and in [14] was “inactive” each time.
As to `CCC(=O)Oc1ccc2c(c1)CC[C@@H]1[C@@H]2CC[C@@]2(C)[C@H]1C[C@@H](OC(=O)CC)[C@@H]2OC(=O)CC`, the Potency result in assay [1] and in [13] was “inactive” each time. The outcome in assay [2], in assay [3], in assay [4], in assay [5], in [7] and in assay [16] was inactive. The outcome in assay [8], in assay [9], in [11], in assay [18], in assay [12] and in assay [15] was inactive. Further, the Potency is 21.1 nM (active) in [19], 75 nM (active) in assay [10] and 1880 nM (active) in [14].
